Hits are enriched below; roughly 1.9% of the tested compounds scored in any of these assays.
Hsp90 inh: displaces geldanamycin probe from tumor Hsp90 | 0.35% of 64,000 active | P07900 | inhibition, % at 30 µM | NCI-N417 lysate Hsp90, Cy3B-geldanamycin FP displacement;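 active = inhibition above 50%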;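 note: 0% = tracer plus lysate wells and 100% = tracer alone without lysate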
PKA inh: PKA (human) kinase inhibition | P17612 | PKA Kemptide phosphorylation, Kinase-Glo ATP luminescence | inhibition, % at 6 µM | 0.1% of 65,000 active | AID 524;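 active = inhibition above the screen-wide mean inhibition plus 3 SD, cut at about 21% in these data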
Jurkat viability: reduces viability or proliferation of Jurkat cells | Jurkat E6.1 viability, ATP luminescence, 48 h | inhibition, % at 4 µM | 1.2% of 56,000 active | AID 463;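 active = inhibition above the mean inhibition of all tested compounds plus 3 SD, cut at about 28% in these data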
ROCK2 inh: blocks human Rho kinase 2 activity | purified ROCK2, Kinase-Glo ATP depletion luminescence | inhibition, % at 6 µM | 0.35% of 60,000 active | O75116;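 active = inhibition above the screen-wide mean inhibition plus 3 SD, cut at about 18% in these data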;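 note: plate controls were DMSO wells for no effect and Y-27632 control wells after no-enzyme background subtraction for full effect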
Target sequence (O75116 whole entry, looked up): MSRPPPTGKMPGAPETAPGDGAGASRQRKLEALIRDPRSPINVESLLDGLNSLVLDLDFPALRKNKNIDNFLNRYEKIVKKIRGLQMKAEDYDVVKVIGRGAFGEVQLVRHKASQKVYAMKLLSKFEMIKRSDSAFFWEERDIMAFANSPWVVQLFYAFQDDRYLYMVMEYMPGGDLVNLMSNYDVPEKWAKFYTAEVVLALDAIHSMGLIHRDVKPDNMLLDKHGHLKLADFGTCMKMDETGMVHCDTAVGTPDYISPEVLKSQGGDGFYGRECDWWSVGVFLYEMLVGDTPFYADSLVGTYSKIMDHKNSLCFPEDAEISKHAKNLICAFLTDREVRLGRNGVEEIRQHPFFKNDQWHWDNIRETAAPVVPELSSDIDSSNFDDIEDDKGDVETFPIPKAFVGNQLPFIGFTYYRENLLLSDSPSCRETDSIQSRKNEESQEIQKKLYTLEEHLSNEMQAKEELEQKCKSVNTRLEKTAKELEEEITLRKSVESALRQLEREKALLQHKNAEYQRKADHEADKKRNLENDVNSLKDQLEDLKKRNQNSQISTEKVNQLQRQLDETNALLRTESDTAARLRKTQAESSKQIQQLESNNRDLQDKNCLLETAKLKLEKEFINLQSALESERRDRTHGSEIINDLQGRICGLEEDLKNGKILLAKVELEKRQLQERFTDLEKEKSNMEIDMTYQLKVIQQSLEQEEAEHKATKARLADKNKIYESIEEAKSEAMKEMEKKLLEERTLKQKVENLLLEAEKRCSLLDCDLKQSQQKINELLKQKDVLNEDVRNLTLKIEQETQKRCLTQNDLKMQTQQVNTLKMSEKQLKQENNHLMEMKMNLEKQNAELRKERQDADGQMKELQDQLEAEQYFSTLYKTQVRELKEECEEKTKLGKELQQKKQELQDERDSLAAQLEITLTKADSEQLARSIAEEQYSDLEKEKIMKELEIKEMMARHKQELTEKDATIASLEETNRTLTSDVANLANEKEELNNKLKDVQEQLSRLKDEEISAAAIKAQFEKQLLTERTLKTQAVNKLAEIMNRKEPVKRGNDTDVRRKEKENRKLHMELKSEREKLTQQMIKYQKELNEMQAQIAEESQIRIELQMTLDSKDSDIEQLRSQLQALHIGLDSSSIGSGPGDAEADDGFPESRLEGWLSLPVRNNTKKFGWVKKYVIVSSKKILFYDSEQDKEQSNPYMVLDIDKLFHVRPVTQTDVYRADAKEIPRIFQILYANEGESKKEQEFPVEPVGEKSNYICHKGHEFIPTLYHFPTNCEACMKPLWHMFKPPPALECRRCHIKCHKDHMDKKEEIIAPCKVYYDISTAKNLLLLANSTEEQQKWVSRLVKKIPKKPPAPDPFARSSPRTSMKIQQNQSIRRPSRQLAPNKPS
JNK3 inh: blocks human JNK3 kinase activity; P53779; purified JNK3 kinase activity, HTS; inhibition, % at 8 µM; 0.61% of 60,000 active; in the data active = inhibition above about 17%;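 note: 0% = DMSO and 100% = reference inhibitor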
Starred values were filed as active, the others as inactive; . = not tested or not shown.

SMILES	Hsp90 inh	PKA inh	Jurkat viability	ROCK2 inh	JNK3 inh
O=C(Nc1nc(-c2ccccc2)cs1)C1CCCN(S(=O)(=O)c2ccccc2)C1 (stereo not given)	-2.7	7.2	38.9*	4.4	2.2
O=c1c2c([nH]c3ccc(Br)cc13)CCCC2	4.0	7.7	10.8	1.7	-1.8
N#C/C(=C\c1c[nH]c2ccccc12)C(=O)c1ccc(O)c(O)c1	71.5*	.	.	.	.
CC(C)OCCCNc1ncnc2c1[nH]c1ccccc12	-9.8	-2.9	67.3*	3.6	1.2
CN(CC1CCCO1)S(=O)(=O)c1ccc(C(=O)Nc2nc(-c3ccccn3)cs2)cc1 (stereo not given)	-3.2	4.8	52.5*	6.1	1.8
CC(N)C1CCC(C(=O)Nc2ccncc2)CC1 (stereo not given)	1.8	.	.	.	.
N=c1ccn(Cc2ccc(Cl)cc2)cc1	-4.1	6.2	15.4	1.4	1.6
O=C(CCCC(=O)N1CCc2ccccc21)N1CCc2ccccc21	-6.6	2.9	-3.4	-0.1	-2.5
C=CCNc1nc(-c2c(C)nc3sccn23)cs1	0.9	5.6	9.5	9.5	7.0
COc1cccc(OC)c1-c1nn2c(-c3cc(-c4ccccc4)n[nH]3)nnc2s1	0.5	7.8	66.0*	5.7	2.0
O=C(Nc1ccc2oc(-c3cccnc3)nc2c1)c1cccnc1	-2.6	11.5	-4.3	15.4	-0.9
N=c1ccn(Cc2ccc(Cl)c(Cl)c2)cc1	-3.5	2.8	29.6*	2.6	-4.0
COc1cc(C(=O)Nc2nnc(CC(=O)N3CCOCC3)s2)cc(OC)c1OC	3.3	-4.9	-2.8	0.3	-2.1
Cc1ccc2c(C)nc(NC3=NCN(Cc4ccccc4)CN3)nc2c1	0.8	1.1	4.6	5.2	40.4*
CC(=O)c1sc(NC(=O)C2(F)C(F)(F)C(F)(F)C(F)(F)C(F)(F)C2(F)F)nc1C	-16.2	10.3	89.5*	4.8	-3.4
Cn1ncc2c(Nc3ccccc3Br)ncnc21	-2.2	-0.8	.	4.6	4.2
COc1cc(NC(=O)c2ccc3c(c2)OCO3)ccc1NC(=O)C(C)C	-0.7	-4.3	98.4*	-1.8	-9.1
Cc1cccc2cc(=O)[nH]c(C)c12	-2.0	8.3	-6.4	18.4*	3.8
S=c1[nH]nc(-c2cccc(Br)c2)o1	2.4	9.4	0.9	5.6	19.4*
Cc1ccc(-c2nnc(SCC(=O)Nc3ccc(S(=O)(=O)N4CCCCCC4)cc3)o2)cc1	0.7	-7.7	3.2	-5.1	6.4
CSc1nc2nc3c(c(=O)n2[nH]1)CN(Cc1ccccc1)CC3	0.4	9.8	101.7*	8.5	2.8
Cc1ccc2nc(NC3=NCN(Cc4ccccc4)CN3)nc(C)c2c1	-1.0	-3.3	7.6	0.1	3.0
O=S(=O)(NCc1cn2ccccc2n1)c1cc(F)ccc1F	2.1	0.4	2.9	1.0	0.0
O=c1c(-c2ccc3c(c2)OCCO3)coc2c(CN3CCOCC3)c(O)ccc12	72.2*	4.6	5.0	4.2	-5.4
COc1cc(NCCCCN)c2ncccc2c1	26.5	.	.	.	.
SMILES	Hsp90 inh	PKA inh	Jurkat viability	ROCK2 inh	JNK3 inh
N#CC(Cc1ccc(O)c(O)c1)C(=O)N1CCc2ccccc21 (stereo not given)	81.0*	.	.	.	.
Cc1cccc(NC(=O)Cn2nnc(-c3cccs3)n2)c1C	53.8*	3.5	-0.7	-4.5	-3.7
CC(=O)C(C(C)=O)c1c(Cl)c(O)c(O)c2c(C(=O)c3ccccc3)coc12	20.5	-1.6	49.3*	-3.1	-6.6
CNC(=O)[C@H]1O[C@@H](n2cnc3c(NCc4ccc(N)cc4)ncnc32)C(O)[C@H]1O (stereo not given in full)	-0.2	.	.	.	.
O=C(Nc1nnc(-c2cccs2)o1)c1cccc(F)c1	2.3	7.6	74.6*	1.5	-1.6
CCSCCOC(=O)C1=C(C)NC(=O)NC1c1ccc2c(c1)OCO2 (stereo not given)	0.9	-12.8	-7.7	-2.0	-7.2
Cc1[nH]nc2c1C(c1ccc(-c3ccccc3C#N)o1)C(C#N)=C(N)O2 (stereo not given)	-5.6	8.4	-6.5	39.5*	-3.5
O=C(Nc1nnc(-c2cccs2)o1)c1cccc(Oc2ccccc2)c1	3.1	-6.2	9.6	-4.0	-5.2
CCCn1c(CN(C)Cc2ccccc2)nc2c1c(=O)n(C)c(=O)n2C	.	3.4	.	.	.
COc1ccc2cc(CCNC(=O)c3c(-c4ccccc4Cl)noc3C)c(=O)[nH]c2c1	-2.1	8.6	-13.6	7.3	0.8
O=CNC1CCCc2c1[nH]c1ccc(Cl)cc21 (stereo not given)	-2.4	9.2	9.6	7.3	-1.4
O=C(Nc1nc(-c2ccc(S(=O)(=O)N3CCCCCC3)cc2)cs1)c1cccs1	0.6	5.5	28.7*	6.4	6.8
COc1ccc(Nc2nc(N3CCCC3)nc3ccccc23)c(OC)c1	0.3	-5.6	27.9*	-8.5	-10.8
O=c1oc2ccccc2cc1NCc1ccccc1O	-1.8	4.2	41.3*	-1.6	3.3
Cc1nn(-c2ccccc2)c(C)c1C(=O)Nc1nnc(-c2ccco2)o1	7.2	-7.4	33.2*	-4.1	0.2
CCOCCCNC(=O)CCCOc1ccccc1	-6.5	1.0	-3.2	0.2	-3.0
O=C(O)CCCC(=O)NCCCc1ccccc1	-3.1	9.2	-0.5	6.1	3.3
O=C(Nc1cccnc1)c1ccc(COc2ccccc2Br)o1	-13.2	5.0	26.7	13.3	20.7*
Cc1cccc(N2C(=O)CC(N(C(=O)c3ccco3)c3cccc(C)c3)C2=O)c1 (stereo not given)	-1.0	-5.0	-0.6	-0.6	-6.0
CCC(C)(C)NC(=O)C(OC(=O)c1ccco1)c1ccccc1OC (stereo not given)	5.3	-5.2	0.9	-3.0	-4.6
O=C(NCc1cccnc1)c1ccc(COc2ccccc2Br)o1	-5.6	4.7	1.3	5.6	0.8
Cc1nc(NCc2ccco2)c(C#N)c2c1COC(C)(C)C2	-5.1	11.4	-4.3	4.2	30.9*
CCCNCCCC(C)Nc1cc(OC)cc2c(C)ccnc12 (stereo not given)	-6.1	.	.	.	.
CCCCn1c(CN2CCN(c3ccccc3)CC2)nc2c1c(=O)n(C)c(=O)n2C	1.5	-1.2	37.9*	1.6	0.1
C=CCn1c(Cc2cccs2)nnc1SCC(=O)c1cccc(Br)c1	-4.3	-1.2	16.3	-2.2	-7.3
SMILES	Hsp90 inh	PKA inh	Jurkat viability	ROCK2 inh	JNK3 inh
N=c1c2c(-c3ccccc3)c(-c3ccccc3)n(Cc3ccco3)c2ncn1Cc1ccco1	-7.8	9.3	47.3*	6.3	0.0
O=C(Nc1nc(-c2nc3ccccc3s2)cs1)c1ccc(S(=O)(=O)N2CCOCC2)cc1	1.3	-3.1	50.0*	-0.9	0.3
N#C/C(=C(/O)COC(=O)Cc1c[nH]c2ccccc12)c1nc2ccccc2[nH]1	-12.2	1.8	-2.7	1.3	3.0
COc1ccc(-c2nnc(-c3ccc(Br)o3)o2)cc1OC	-0.6	2.9	-6.8	6.0	25.4*
CCOc1ccccc1N(C(=O)Cn1nnnc1-c1ccc(C)o1)C(CC)C(=O)NC(C)(C)C (stereo not given)	1.6	10.1	-10.5	5.0	0.4
CCCN1CCN(c2ncnc3c2nnn3Cc2ccccc2)CC1	0.9	8.2	62.6*	5.8	5.0
CC(=O)c1cn(CC(=O)Nc2ccccc2)c2ccccc12	-1.5	9.0	37.2*	5.4	5.5
CCCCn1c(CN(C)Cc2ccccc2)nc2c1c(=O)n(C)c(=O)n2C	0.8	-4.7	35.9*	-7.8	-1.1
O=C(CN1CCC(O)CC1)N1c2ccccc2C=Cc2ccccc21	-1.2	10.3	4.0	0.1	7.0
CCSc1nnc2c(n1)OC(c1ccc(C(=O)O)cc1)N(C(C)=O)c1ccccc1-2 (stereo not given)	89.2*	9.7	0.4	4.1	-1.9

Source: PubChem
